# Reference: PubChem BioAssay (NCATS)
# “And” between values parts separate entries of the source, which are not always exact repeats. Identical values can stand only once. Inconclusive results are not listed. The source made the active and inactive calls. Unless noted, calls come from the whole dose curve; as a rule, active = well fitted curve in the direction sought with a large enough effect; inconclusive = small, poorly fitted or top-dose-only effect, or another doubt; inactive = no such curve, though single readings can be large; an effect the other way counts as inactive or inconclusive.
# Experiments:
# [1] = qHTS drug screen for cell cycle checkpoint inhibitors in PARPi-resistant BRCA-mutant ovarian cancer cell lines. (AID 1963452; calls by dose curve; note: potency is the fitted concentration of half-maximal effect); conditions: PEO1/OlaR viability, CellTiter-Glo luminescence, 96 h; for Z-AUC: stronger effect = lower value
# In short: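 PEO1, PEO4 and PEO1/OlaR ovarian cancer cells, 600 per well, exposed 96 h at 37C to a dilution series. Viability read by CellTiter-Glo luminescence, normalized to DMSO and empty wells; activity summarized as Z-AUC.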
# [2] = target: Cytochrome P450 2D6 (Homo sapiens) (UniProt P10635); assay: qHTS for inhibitors of CYP2D6 against the NCATS DSHEA and TCM libraries (AID 1919972); conditions: CYP2D6 enzymatic inhibition, luminescence qHTS; series mostly up to 18.8 µM; note: % is set by controls: 0 for no effect and ±100 for the full control effect
# In short: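 qHTS, concentration–response format with most substances from 19.5 nM. CYP2D6 + pro-luciferin substrate, 15 min with compound, then 1x NADPH regen, 30–45 min RT dark. Glo detection 30 min, luminescence. Quinidine control.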
# [3] = target: Cytochrome P450 2C9 (Homo sapiens) (UniProt P11712); assay: qHTS for inhibitors of CYP2C9 against the NCATS DSHEA and TCM libraries (AID 1919973); conditions: recombinant CYP2C9 enzyme activity, luminescence; series mostly up to 18.8 µM;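 note: luminogenic pro-luciferin CYP2C9 substrate turned into luciferin with NADPH regeneration; % is set by controls: 0 for no effect and ±100 for the full control effect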
# In short: (§1)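 Substances were tested against enzyme with a pro-luciferin substrate; minus-enzyme wells served as background. After NADPH-initiated oxidation (30-45 min, RT), light was generated with P450-Glo reagent.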
# [4] = target: Cytochrome P450 2C19 (Homo sapiens) (UniProt P33261); assay: qHTS for inhibitors of CYP2C19 against the NCATS DSHEA and TCM libraries (AID 1919974); conditions: CYP2C19 enzyme inhibition, luminescence qHTS; series mostly up to 18.8 µM;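 note: luminescence from luciferin released by CYP2C19 oxidation of a pro-luciferin substrate; % is set by controls: 0 for no effect and ±100 for the full control effect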
# In short: as §1
# [5] = KB-3-1 P-gp reporter qHTS against the NCATS DSHEA and TCM libraries (AID 1919975); conditions: KB-3-1 parental cells, CellTiter-Glo luminescence viability, 72 h; series mostly up to 14.4 µM; note: 0% is about no effect
# In short: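 Parental KB-3-1 human cervical adenocarcinoma cells (500 cells/well, DMEM + 10% FBS) were treated with substances for ~72 h at 37C; viability was read by CellTiter-Glo luminescence.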
# [6] = target: Cytochrome P450 1A2 (Homo sapiens) (UniProt P05177); assay: qHTS for inhibitors of CYPIA2 against the NCATS DSHEA and TCM libraries (AID 1919976); conditions: recombinant CYP1A2 enzyme activity, luminescence; series mostly up to 20.3 µM; note: % is set by controls: 0 for no effect and ±100 for the full control effect
# In short: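 Luminescence read-out: pro-luciferin converted to D-luciferin by CYP1A2, detected with P450-Glo reagent after 30 min RT. Enzyme plus substrate got compounds for 15 min RT; NADPH regeneration solution (final 1x) started a 30-45 min reaction, light-protected.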
# [7] = qHTS Counterscreen for compound interference against the NCATS DSHEA and TCM libraries (AID 1919978); conditions: firefly luciferase detection reagent interference, luminescence; note: % of control where 0% means no effect
# In short: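 D-luciferin (1 uM final) or 100 mM potassium phosphate buffer alone was preincubated 15 min at RT with compounds (19.5 nM to 39.8 uM final). Luciferin detection reagent was then added and luminescence read after 30 min at RT.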
# [8] = Dual reporter qHTS for agonist of Pregnane X Receptor (hPXR) against the NCATS DSHEA and TCM libraries: Fluorescence readout (AID 1920058); conditions: PXR dual reporter cells; series mostly up to 22 µM; note: 0% is about no effect
# In short: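 Fluorescence read-out for cell viability: CellTiter-Fluor, 1 h at 37 °C, Ex/Em 405/540 nm. This followed ~24 h treatment of hPXR-Luc HepG2 cells with substances in agonist mode.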
# [9] = target: Nuclear receptor subfamily 1 group I member 2 (Homo sapiens) (UniProt O75469); assay: Dual reporter qHTS for agonist of Pregnane X Receptor (hPXR) against the NCATS DSHEA and TCM libraries: Luminescence readout (AID 1920059); conditions: hPXR dual reporter cells, luciferase luminescence agonist; series mostly up to 22 µM; note: 0% is about no effect
# In short: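 hPXR-LucHepG2 cells in phenol red-free DMEM with 5% charcoal-stripped FBS, 2000 cells/well, attached 5 h, then exposed 24 h at 37C to compounds; rifampicin as positive agonist control (2.8 nM–92 uM). Luciferase luminescence read.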
# [10] = target: Nuclear receptor subfamily 1 group I member 2 (Homo sapiens) (UniProt O75469); assay: Dual reporter qHTS for antagonist of Pregnane X Receptor (hPXR) against the NCATS DSHEA and TCM libraries: Luminescence Readout (AID 1920060); conditions: hPXR dual reporter cells, luciferase luminescence, antagonist mode; series mostly up to 22 µM; note: 0% is about no effect
# In short: (§2)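 Rifampicin-stimulated (2 uM final) hPXR-luciferase HepG2 cells were treated for 24 h with DSNP/TCM substances. Viability came from CellTiter-Fluor fluorescence, reporter activity from ONE-Glo luminescence.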
# [11] = Dual reporter qHTS for antagonist of Pregnane X Receptor (hPXR) against the NCATS DSHEA and TCM libraries: Fluorescence Readout (AID 1920061); conditions: PXR dual reporter cells, antagonist mode; series mostly up to 22 µM; note: 0% is about no effect
# In short: as §2
# [12] = measured here: PEO1 parental Z-AUC
# Sequence of Cytochrome P450 2C19 (Homo sapiens) (P33261 whole entry, looked up): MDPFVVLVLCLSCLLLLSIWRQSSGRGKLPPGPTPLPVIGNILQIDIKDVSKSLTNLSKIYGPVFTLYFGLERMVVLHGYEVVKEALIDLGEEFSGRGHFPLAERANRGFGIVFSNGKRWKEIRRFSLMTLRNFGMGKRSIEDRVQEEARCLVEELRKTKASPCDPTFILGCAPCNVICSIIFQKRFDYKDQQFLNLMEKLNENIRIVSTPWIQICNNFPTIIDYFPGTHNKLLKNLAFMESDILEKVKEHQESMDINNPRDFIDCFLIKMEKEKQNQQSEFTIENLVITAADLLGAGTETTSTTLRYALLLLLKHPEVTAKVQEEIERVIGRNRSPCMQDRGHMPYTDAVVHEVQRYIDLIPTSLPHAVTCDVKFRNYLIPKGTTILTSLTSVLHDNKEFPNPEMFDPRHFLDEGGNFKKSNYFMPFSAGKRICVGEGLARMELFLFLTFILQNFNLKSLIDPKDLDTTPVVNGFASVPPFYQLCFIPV
# Sequence of Cytochrome P450 2D6 (Homo sapiens) (P10635 whole entry, looked up): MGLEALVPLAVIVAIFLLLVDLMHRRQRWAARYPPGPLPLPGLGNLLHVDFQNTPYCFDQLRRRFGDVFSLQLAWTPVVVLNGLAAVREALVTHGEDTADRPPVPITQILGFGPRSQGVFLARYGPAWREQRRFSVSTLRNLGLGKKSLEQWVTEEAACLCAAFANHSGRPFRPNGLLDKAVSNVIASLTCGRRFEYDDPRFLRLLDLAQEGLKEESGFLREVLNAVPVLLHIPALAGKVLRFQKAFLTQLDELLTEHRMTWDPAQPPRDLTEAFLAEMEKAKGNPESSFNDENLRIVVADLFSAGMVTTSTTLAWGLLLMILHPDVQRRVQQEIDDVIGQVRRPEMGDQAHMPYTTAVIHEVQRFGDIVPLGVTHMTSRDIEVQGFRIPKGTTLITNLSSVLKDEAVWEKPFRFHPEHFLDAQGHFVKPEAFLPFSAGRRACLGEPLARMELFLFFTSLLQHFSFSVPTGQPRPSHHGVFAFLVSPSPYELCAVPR
# Sequence of Nuclear receptor subfamily 1 group I member 2 (Homo sapiens) (O75469 whole entry, looked up): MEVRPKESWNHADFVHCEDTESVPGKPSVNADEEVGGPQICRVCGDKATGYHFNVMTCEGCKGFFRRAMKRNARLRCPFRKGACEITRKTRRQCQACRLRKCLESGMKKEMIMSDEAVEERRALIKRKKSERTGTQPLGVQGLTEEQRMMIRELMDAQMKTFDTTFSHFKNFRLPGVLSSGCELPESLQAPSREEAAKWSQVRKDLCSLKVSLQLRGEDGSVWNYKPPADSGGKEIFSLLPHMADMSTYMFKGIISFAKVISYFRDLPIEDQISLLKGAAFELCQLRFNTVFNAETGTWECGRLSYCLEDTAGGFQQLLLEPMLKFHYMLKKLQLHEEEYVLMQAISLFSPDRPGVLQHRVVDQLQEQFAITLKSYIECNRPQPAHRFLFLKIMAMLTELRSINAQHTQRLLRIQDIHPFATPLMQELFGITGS
# Sequence of Cytochrome P450 1A2 (Homo sapiens) (P05177 whole entry, looked up): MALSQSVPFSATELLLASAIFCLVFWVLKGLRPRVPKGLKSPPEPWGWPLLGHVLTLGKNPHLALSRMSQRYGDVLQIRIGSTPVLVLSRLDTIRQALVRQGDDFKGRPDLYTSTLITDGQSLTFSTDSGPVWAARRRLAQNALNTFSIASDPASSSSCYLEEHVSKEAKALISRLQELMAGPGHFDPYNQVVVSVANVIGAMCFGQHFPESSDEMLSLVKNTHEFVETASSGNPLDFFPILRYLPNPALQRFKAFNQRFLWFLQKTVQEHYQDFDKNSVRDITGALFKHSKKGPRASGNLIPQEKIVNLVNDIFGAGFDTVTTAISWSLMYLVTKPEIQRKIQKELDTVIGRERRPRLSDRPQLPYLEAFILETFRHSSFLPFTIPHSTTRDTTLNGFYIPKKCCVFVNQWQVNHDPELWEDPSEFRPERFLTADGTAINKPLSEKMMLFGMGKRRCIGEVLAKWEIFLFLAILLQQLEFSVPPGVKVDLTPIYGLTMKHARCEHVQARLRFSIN
# Sequence of Cytochrome P450 2C9 (Homo sapiens) (P11712 whole entry, looked up): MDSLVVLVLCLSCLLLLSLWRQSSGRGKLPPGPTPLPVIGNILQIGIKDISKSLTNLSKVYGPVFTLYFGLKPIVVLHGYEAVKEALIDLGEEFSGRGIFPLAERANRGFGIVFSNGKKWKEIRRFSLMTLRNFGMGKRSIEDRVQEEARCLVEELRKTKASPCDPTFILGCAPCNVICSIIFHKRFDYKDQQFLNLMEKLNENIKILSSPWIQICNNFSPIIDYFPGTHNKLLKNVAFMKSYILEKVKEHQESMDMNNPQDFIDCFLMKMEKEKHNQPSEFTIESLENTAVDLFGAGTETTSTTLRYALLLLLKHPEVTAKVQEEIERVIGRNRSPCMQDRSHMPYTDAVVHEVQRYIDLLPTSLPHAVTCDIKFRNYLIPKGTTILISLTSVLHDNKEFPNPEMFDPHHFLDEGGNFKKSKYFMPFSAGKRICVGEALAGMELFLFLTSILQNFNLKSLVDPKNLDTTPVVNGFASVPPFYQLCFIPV
smiles,measurement,setting,value
COC(=O)N[C@@H](C)CNc1nccc(-c2cn(C(C)C)nc2-c2cc(Cl)cc(NS(C)(=O)=O)c2F)n1,Z-AUC,[1],-0.294 (inactive)
same,Z-AUC,[1]; [12],-0.151
same,Z-AUC,[1]; measured here: PEO4 Z-AUC,-0.157
CN(C)C1CCN(C(=O)c2ccc(NC(=O)Nc3ccc(-c4nc(N5CCOCC5)nc(N5CCOCC5)n4)cc3)cc2)CC1,Potency,[1],309 nM (active) and 692 nM (active)
same,Z-AUC,[1]; [12],-2.41 and -1.47
same,Z-AUC,[1]; measured here: PEO4 Z-AUC,-1.87 and -2.03
CN(C)C/C=C/C(=O)Nc1cccc(C(=O)Nc2cccc(Nc3ncc(Cl)c(-c4c[nH]c5ccccc45)n3)c2)c1,Z-AUC,[1],-1.57 (inactive)
same,Z-AUC,[1]; [12],-1.76
same,Z-AUC,[1]; measured here: PEO4 Z-AUC,-1.32
OC[C@H]1O[C@@H](OC[C@H]2O[C@@H](OC/C=C/c3ccccc3)[C@H](O)[C@@H](O)[C@@H]2O)[C@@H](O)[C@@H]1O,outcome,[2],inactive
same,outcome,[3],inactive
same,Potency,[4],inactive
same,outcome,[5],inactive
same,Potency,[6],inactive
same,max response,[7],-0.863% (inactive)
same,outcome,[8],inactive
same,outcome,[9],inactive
same,outcome,[10],inactive
same,outcome,[11],inactive
CC1CC[C@]2(C(=O)O)CC[C@]3(C(=O)O)C(=CCC4[C@@]5(C)CC[C@H](OC6OC(C)C(O)C(OC7OC(CO)C(O)C(O)C7O)C6O)C(C)(C)C5CC[C@]43C)C2C1C (some centres undefined),outcome,[2],inactive
same,Potency,[4],inactive
same,outcome,[5],inactive
same,Potency,[6],inactive
same,max response,[7],-1.38% (inactive)
same,outcome,[8],inactive
same,outcome,[9],inactive
same,outcome,[10],inactive
same,outcome,[11],inactive
CNC(=O)c1cc(Oc2ccc3nc(N[C@@H]4CCCC[C@H]4O)sc3c2)ccn1,Z-AUC,[1],-0.222 (inactive)
same,Z-AUC,[1]; [12],-0.612
same,Z-AUC,[1]; measured here: PEO4 Z-AUC,-0.476
O=C(O)c1ccc(CN2CCC(CN[C@@H]3C[C@H]3c3ccccc3)CC2)cc1,Z-AUC,[1],-0.0301 (inactive)
same,Z-AUC,[1]; [12],1.03
same,Z-AUC,[1]; measured here: PEO4 Z-AUC,0.899
CC(C)=CCC[C@](C)(O)[C@H]1CC[C@]2(C)[C@@H]1[C@H](O)CC1[C@@]3(C)CC[C@H](O)C(C)(C)[C@@H]3[C@@H](O[C@@H]3O[C@H](CO)[C@@H](O)[C@H](O)[C@H]3O[C@@H]3O[C@H](CO)[C@@H](O)[C@H](O)[C@H]3O)C[C@]12C (some centres undefined),outcome,[2],inactive
same,outcome,[3],inactive
same,Potency,[4],inactive
same,outcome,[5],inactive
same,Potency,[6],inactive
same,max response,[7],-4.33% (inactive)
same,outcome,[8],inactive
same,outcome,[9],inactive
same,outcome,[10],inactive
same,outcome,[11],inactive
Nc1ccc(/C=C/C(=O)NCc2cc3cc(-c4ccc(C(=O)N5CCC(F)(F)CC5)cc4)cc(-c4ccc(F)cc4)c3o2)cn1,Z-AUC,[1],-0.388 (inactive)
same,Z-AUC,[1]; [12],-0.891
same,Z-AUC,[1]; measured here: PEO4 Z-AUC,-0.788
Cc1cccc(Oc2cnc(=O)[nH]c2)c1,Z-AUC,[1],-0.692 (inactive)
same,Z-AUC,[1]; [12],-0.81
same,Z-AUC,[1]; measured here: PEO4 Z-AUC,-0.687
CC(O)c1cc(C(=O)N[C@@H](C)Cn2ccc(-c3ccc(C#N)c(Cl)c3)n2)n[nH]1 (some centres undefined),Z-AUC,[1],-0.266 (inactive)
same,Z-AUC,[1]; [12],-0.668
same,Z-AUC,[1]; measured here: PEO4 Z-AUC,-0.279
COc1ncc(Nc2ncc([C@H](C)N3CCN(S(C)(=O)=O)CC3)cc2-c2nc(C)nc(N)n2)cc1F,Z-AUC,[1],-0.261 (inactive)
same,Z-AUC,[1]; [12],-0.0225
same,Z-AUC,[1]; measured here: PEO4 Z-AUC,-0.164
O=C(C(c1ccccc1)c1ccccc1)N1CCN(CC(O)COc2cccc3ncccc23)CC1 (centres undefined),Z-AUC,[1],0.889 (inactive)
same,Z-AUC,[1]; [12],0.623
same,Z-AUC,[1]; measured here: PEO4 Z-AUC,0.296
Cn1cncc1C(N)(c1ccc(Cl)cc1)c1ccc2c(c1)c(-c1cccc(Cl)c1)cc(=O)n2C (centres undefined),Z-AUC,[1],-1.06 (inactive)
same,Z-AUC,[1]; [12],-0.892
same,Z-AUC,[1]; measured here: PEO4 Z-AUC,-0.873
CCS(=O)(=O)N1CCN(c2ccc(Nc3ncc(C(N)=O)c(NC4CC4)n3)cc2)CC1,Z-AUC,[1],0.319 (inactive)
same,Z-AUC,[1]; [12],-0.223
same,Z-AUC,[1]; measured here: PEO4 Z-AUC,-0.0452
CC(C)(C)C(=O)CN1C(=O)[C@H](NC(=O)Nc2cccc(C(=O)O)c2)CN(C2CCCCC2)c2ccccc21,Z-AUC,[1],1.75 (inactive)
same,Z-AUC,[1]; [12],1.32
same,Z-AUC,[1]; measured here: PEO4 Z-AUC,1.22
Cc1cnc(Nc2ccc(F)cc2Cl)nc1-c1c[nH]c(C(=O)NC(CO)c2cccc(Cl)c2)c1 (centres undefined),Z-AUC,[1],-0.685 (inactive)
same,Z-AUC,[1]; [12],-0.607
same,Z-AUC,[1]; measured here: PEO4 Z-AUC,-0.952
CNCc1ccc(-c2cc(-c3nc(-c4ccc(S(=O)(=O)C(C)C)cc4)cnc3N)on2)cc1,Z-AUC,[1],0.146 (inactive)
same,Z-AUC,[1]; [12],0.477
same,Z-AUC,[1]; measured here: PEO4 Z-AUC,0.605
CO[C@H]1C[C@@H]2CC[C@@H](C)[C@@](O)(O2)C(=O)C(=O)N2CCCC[C@H]2C(=O)O[C@H]([C@H](C)C[C@@H]2CC[C@@H](OP(C)(C)=O)[C@H](OC)C2)CC(=O)[C@H](C)/C=C(\C)[C@@H](O)[C@@H](OC)C(=O)[C@H](C)C[C@H](C)/C=C/C=C/C=C/1C,Z-AUC,[1],0.099 (inactive)
same,Z-AUC,[1]; [12],0.103
same,Z-AUC,[1]; measured here: PEO4 Z-AUC,-0.0432
CN1CCN(C2CCC(n3cc(-c4ccc(Oc5ccccc5)cc4)c4c(N)ncnc43)CC2)CC1 (centres undefined),Z-AUC,[1],-1.03 (inactive)
same,Z-AUC,[1]; [12],-1.14
same,Z-AUC,[1]; measured here: PEO4 Z-AUC,-0.439
Cc1cc(C)c(CNC(=O)c2cc(-c3ccc(CN4CCOCC4)cc3)cc3c2cnn3C2CCCC2)c(=O)[nH]1,Z-AUC,[1],0.564 (inactive)
same,Z-AUC,[1]; [12],-0.591
same,Z-AUC,[1]; measured here: PEO4 Z-AUC,0.1
FC(F)(F)c1ccc(Nc2nc(-c3c(C(F)(F)F)nc4ccccn34)cs2)cc1,Z-AUC,[1],-2.12 (inactive)
same,Z-AUC,[1]; [12],-1.08
same,Z-AUC,[1]; measured here: PEO4 Z-AUC,-1.77
CCN1CCN(Cc2ccc(NC(=O)Nc3ccc(Oc4cc(NC)ncn4)cc3)cc2C(F)(F)F)CC1,Potency,[1],4.9 µM (active)
same,Z-AUC,[1]; [12],-1.75
same,Z-AUC,[1]; measured here: PEO4 Z-AUC,-1.71
